Assay results from PubChem BioAssay (NCI).
About 79,000 compounds went through this panel and 15% of them were active in at least one assay; those are over-represented in the sample as a whole. Unmarked numbers belong to inactive results. Active and inactive are the calls of the source. Rule as the data show it: active = growth inhibition above about 70%; inactive = the rest.

How the values were obtained:
[1] = NCI Yeast Anticancer Drug Screen. Data for the rad50 strain (AID 155);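 also: 0% = growth of vehicle-only cultures of the same strain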; conditions: S. cerevisiae rad50 strain growth inhibition, active compounds read high
Outline: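 Compounds were tested on a yeast strain with an engineered DNA damage repair alteration; the reported value is growth inhibition normalised to vehicle treatment.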

[2] = NCI Yeast Anticancer Drug Screen. Data for the mec2-1 strain (AID 157); conditions: S. cerevisiae mec2-1 strain, active compounds read high
Outline: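 Strain: mec2-1 (DNA repair/cell cycle alteration). Compound exposure, then growth measured; inhibition expressed relative to vehicle.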

[3] = NCI Yeast Anticancer Drug Screen. Data for the sgs1 mgt1 strain (AID 161);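 also: 0% = growth of cultures given vehicle only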; conditions: S. cerevisiae sgs1 mgt1 strain, active compounds read high
Outline: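 Genetically altered yeast, compound exposure, growth inhibition relative to vehicle.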

[4] = NCI Yeast Anticancer Drug Screen. Data for the cln2 rad14 strain (AID 165);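 also: 0% = growth equal to vehicle treated cultures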; conditions: S. cerevisiae cln2 rad14 strain, active compounds read high
Outline: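 Compounds are applied to the cln2 rad14 yeast strain, and growth is then compared with that of vehicle-treated cultures to give inhibition.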

[5] = NCI Yeast Anticancer Drug Screen. Data for the bub3 strain (AID 167); conditions: S. cerevisiae bub3 mutant strain, active compounds read high
Outline: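 Growth of a checkpoint-deficient yeast mutant is measured after compound exposure. Values represent inhibition relative to vehicle.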

[6] = NCI Yeast Anticancer Drug Screen. Data for the mlh1 rad18 strain (AID 175); conditions: S. cerevisiae mlh1 rad18 strain growth inhibition, active compounds read high
Outline: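 Read-out is yeast growth inhibition, calculated against vehicle-only controls. The compound was applied to a strain engineered with DNA damage repair alterations.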

[7] = at 5.0 µM (retest, dose inferred, filed as 0.5)
[8] = at 50.0 µM (retest, dose inferred, filed as 5.0)

Row | Compound | growth inhibition [1, 7] | growth inhibition [1, 8] | growth inhibition ([1]; at 50.0 µM) | growth inhibition [2, 7] | growth inhibition [2, 8] | growth inhibition ([2]; at 50.0 µM) | growth inhibition [3, 7] | growth inhibition [3, 8] | growth inhibition ([3]; at 50.0 µM) | growth inhibition [4, 7] | growth inhibition [4, 8] | growth inhibition ([4]; at 50.0 µM) | growth inhibition [5, 7] | growth inhibition [5, 8] | growth inhibition ([5]; at 50.0 µM) | growth inhibition [6, 7] | growth inhibition [6, 8] | growth inhibition ([6]; at 50.0 µM)
1 | Cc1cc(C)c([O-])c(-[n+]2c(-c3ccccc3)cc(-c3ccccc3)cc2-c2ccccc2)c1 | 14% | 14% | 90.8% (active) | 1% | 1% | 92.5% (active) | 22% | 22% | 91% (active) | -8% | -8% | 89.8% (active) | -2% | -2% | 92.2% (active) | 3% | 3% | 89.7% (active)
2 | COc1ccc(Nc2nc3ccccc3s2)cc1 | 1% | 15% | 21% | -3% | 0% | 35.4% | 0% | 35% | 38.3% | -7% | -14% | -66% | 5% | 42% | 85.8% (active) | 10% | 15% | 58.7%
3 | O=C1OC(C2OC(=O)C(=O)C2C(=O)c2ccc(Cl)cc2)C(C(=O)c2ccc(Cl)cc2)C1=O (configuration not stated) | -3% | 63% | 82.9% (active) | -3% | 37% | 11.8% | 1% | 64% | 30.5% | -4% | 31% | 29.6% | 9% | 43% | 43% | -5% | 85% (active) | 76.7% (active)
4 | CCCCCCCCCCCCCCCCCc1nnc(N)o1 | 1% | 24% | -11.8% | 7% | 33% | -0.5% | 18% | 51% | 19% | 1% | 36% | 45.6% | 6% | 40% | 11.2% | 6% | 25% | -3.6%
